SNCA expr inhib – inhibitors of alpha-synuclein (SNCA) gene expression | HEK-293 SNCA-luciferase knock-in, luminescence, 24 h | Potency, µM (titrated, usually from 57.2 µM), without a hit: top-dose activity change, negative = inhibition, actives largely listed as inhibitors | 140,000 tested, 0.17% active | AID 1671194;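 further: potency means the concentration at half of the fitted maximal effect; plate controls were DMSO cells for no effect and cell-free wells for full effect; nearly all actives have a fitted effect of over 45% in size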
GPT2 inh – blocks human glutamate pyruvate transaminase 2. Q8TD30. Recombinant GPT2, coupled pyruvate oxidase/HRP Amplex Red fluorescence. Potency, µM (doses to about 57.7 µM), without a hit: at the top dose activity change, negative = inhibition, hits mostly inhibitors. 100,000 tested, 0.25% active. AID 1671188; further: potency means the concentration at half of the fitted maximal effect; nearly all actives have a fitted effect of over 60% in size
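Fluorescence of coupled pyruvate oxidase/HRP/Amplex Red system (50uM Amplex, 30 min, dark) reports pyruvate formed by GPT2. Enzyme reaction: 10ng/uL GPT2, 2mM L-alanine, 250uM a-KG, 30 min room temperature, pH 7.5; 50uM AOA control.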
HEK293 viab – reduces viability of HEK-293 SNCA reporter cells; HEK-293-SNCA-luc viability, GF-AFC fluorescence, 24 h; 150,000 tested, 0.12% active; Potency, µM (series often up to 57.1 µM), for the others: top-dose activity change, negative = cytotoxicity, actives largely listed as cytotoxic;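 further: potency means the concentration at half of the fitted maximal effect; 0% = DMSO-treated cells and -100% = medium-only wells without cells; nearly all actives have a fitted effect of over 30% in size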
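Cytotoxicity counterscreen: after 24 h compound treatment of genome-edited SNCA-luciferase HEK-293 cells, live-cell protease substrate GF-AFC read by fluorescence after 30 min; activity scaled between DMSO (0%) and medium-only (-100%), curves Hill-fitted.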
IP6K1 inh – IP6K1 kinase inhibition. Q92551. IP6K1 kinase, ADP-Glo luminescence, 2 h; stronger effect = lower value. activity change, % (series mostly up to about 58 µM). 140,000 tested, 0.81% active; in the data active means activity change below about -25%
Target sequence (Q92551 whole entry, looked up): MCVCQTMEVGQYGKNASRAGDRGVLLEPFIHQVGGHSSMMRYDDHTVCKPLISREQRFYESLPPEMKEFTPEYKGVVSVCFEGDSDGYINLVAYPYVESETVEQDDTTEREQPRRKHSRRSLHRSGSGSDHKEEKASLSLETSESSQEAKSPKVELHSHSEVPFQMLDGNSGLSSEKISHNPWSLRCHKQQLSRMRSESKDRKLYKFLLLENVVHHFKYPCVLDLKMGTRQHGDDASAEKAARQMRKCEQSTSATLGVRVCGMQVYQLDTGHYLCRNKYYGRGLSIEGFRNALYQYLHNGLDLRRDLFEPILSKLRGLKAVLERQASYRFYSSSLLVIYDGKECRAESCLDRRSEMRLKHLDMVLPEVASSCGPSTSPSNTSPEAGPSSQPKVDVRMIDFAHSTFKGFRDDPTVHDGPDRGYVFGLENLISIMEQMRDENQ
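ADP-Glo luminescence measures ADP made by human IP6K1 during a 2 h RT reaction with ATP/IP6 (mix at 1.3 mM/130 uM); top library doses 57.5 and 19.1 uM final.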
Numbers without * were called inactive; i = inactive; ? = inconclusive; · = no result given; ! = a repeat was not active; [ ] = remark or other dose. Only some compounds are listed: those with a hit (about 1% of all), similar ones and a draw of the others. Unless noted, the call rests on the fitted dose curve; in most records, active means well fitted curve in the direction sought with a large enough effect; inconclusive means small, poorly fitted or top-dose-only effect, or another doubt; inactive means no such curve, though single readings can be large; an effect the other way counts as inactive or inconclusive. Unless noted, on the % scale 0 is the no-effect control and ±100 the full control effect.

SMILES | SNCA expr inhib | GPT2 inh | HEK293 viab | IP6K1 inh
COc1ccccc1C(=O)N1c2ncnn2C2(CCCCC2)[C@@H]2CCCC[C@@H]21 | -3.7% | · | 1.6% | -15.2
COc1ccc(C2C(=O)N(C3CCCCC3)CC(=O)N2CCC2=CCCCC2)cc1 (stereo unspecified) | 22.4µM* | · | ? | 7.4
COc1ccc(CNC(=O)C2CCCCN2Cc2ccc(-c3ccsc3)cc2)cc1OC (stereo unspecified) | -4.5% | -11.3% | -1.6% | -0.7
C=C1C(=O)O[C@@H]2C/C(C)=C\C(=O)/C=C(\C)[C@@H](OC(=O)/C(C)=C\C)[C@H](O)[C@@H]12 | · | i | 14.7µM* | 7.2
CCOC(=O)[C@H]1C[C@]2(CCCCN(CCOC)C2=O)N(C(=O)Cc2ccc(F)cc2)[C@H]1c1ccco1 | · | · | · | 7.3
Cc1nnc(NC(=O)CSCc2cc(=O)c3ccc(C)c(C)c3[nH]2)s1 | 31.0% | · | 2.5% | -16.6
CC(C)NC[C@H](O)c1ccc(O)c(O)c1 | 20.7% | 3.55µM*! | -23.7% | ·
CCOC(=O)c1cc2c(=O)n3ccccc3nc2n(Cc2ccco2)c1=NC(=O)c1c(F)cccc1Cl | ? | · | ? | -60.3*
COCCCNC(=O)c1cccc2c1CCN2C(=O)Nc1cccc(C)c1 | 3.55µM* | i | -5.9% | -6.2
NCC(O)(CS(=O)(=O)O)c1ccc(Cl)cc1 (stereo unspecified) | -0.4% | -3.1% | 4.2% | ·
Cc1cc(C)c2c(CC(=O)Nc3ccc(S(=O)(=O)N4CCCC(C)C4)cc3)coc2c1 (stereo unspecified) | ? | · | 2.2% | -10.8
O=C(NCCCc1ccccc1)c1nc2sccn2c1-c1cccnc1 | -2.4% | i | 6.6% | 3.5
COc1cccc(-c2ccc(CN3CCCC(NC(=O)c4ccccc4C)C3)cc2)c1 (stereo unspecified) | 59.5% | i | -12.6% | 11.6
CC(=O)Oc1c(-c2ccc(NC(=O)C3CC3)cc2)c(-c2ccc3c(c2)OCO3)nn1-c1cccc(C)c1 | 10.4% | 14.1µM* | -2.4% | -5.5
CC(=O)OCC1=C(C(=O)O)N2C(=O)[C@@H](NC(=O)CSc3ccncc3)[C@H]2SC1 | -22.3%[25.6 µM] | -11.5% | -21.1%[23.9 µM] | -42.1*
CN(C)Cc1c(C(=O)NCCOc2ccc(C(=O)NO)cc2)oc2ccccc12 | -17.9% | 30.6µM*! | ? | -12.6
OC1CC(c2cc(N3CCN(c4nsc5ccccc45)CC3)ncn2)C1 (stereo unspecified) | ? | -11.2% | ? | 116.2
COc1cccc(CN2C[C@H]3[C@H](C2)[S+](=O)([O-])C(C)(C)C(=O)N3CCOc2ccccc2)c1 | 3.2% | -1.1% | -2.5% | -0.2
Cc1noc(C)c1Cc1ccc(C(=O)N2CCC(c3nc(C(=O)N4CCCC4)c(C)o3)CC2)o1 | -9.6% | i | -4.6% | 4.7
COc1ccc(CNC(=O)c2cc(-c3ccccc3C(F)(F)F)nc3c2cnn3C)cc1 | · | · | · | 7.4
Cc1cc(C(=O)N2CC(n3c(C)cnc3-c3ccccc3)C2)n(C)n1 | -7.9% | 1.0% | 5.7% | 12.4
NC[C@@](O)(c1ccc(Cl)cc1)c1ccc(-c2cn[nH]c2)cc1 | · | -2.6% | 23.8µM* | -7.8
Cc1cccc(C)c1-n1c(=O)c2cnc(Nc3ccc(N4CCN(C)CC4)cc3)nc2n2c3ccccc3nc12 | · | ? | ? | 18.5
CCc1ccc(-n2c(=O)c3c4c(sc3n(Cc3ccc(C)cc3)c2=O)CCC4)cc1 | 6.8% | · | -3.3% | 4.1
C=C(C)C(=O)OC1CC2(C)OC(=CC2=O)C(=C)CC2OC(=O)C(=C)C12 (stereo unspecified) | · | ? | 11.7µM* | -10.9
SMILES | SNCA expr inhib | GPT2 inh | HEK293 viab | IP6K1 inh
O=C(O)c1cccc2c1CCN2C(=O)Nc1ccc(F)cc1 | 0.891µM* | -14.9% | 9.1% | -18.5
O=C(Cc1c[nH]c2ccccc12)N1CCC(c2nc(CCOCC3CCCC3)no2)C1 (stereo unspecified) | 20µM* | i | -9.0%[12.5 µM] | 12.9
CCCC(=O)NCc1cc2c(nc1OC)CN(C1CCCC1)C2=O | 5.5% | -0.6% | 1.8% | -0.5
C[S+](=O)([O-])N1CC2(CCCN(Cc3ccccn3)C2)Cc2ccccc21 (stereo unspecified) | -20.1% | i | -4.2% | -8.8
Cc1coc2c1C(=O)C(=O)c1c-2ccc2c(C)cccc12 | 14.6% | 2.24µM*! | ? | -2.6
Cc1nc2c(c(N(C)Cc3noc(C4CCCC4)n3)n1)CCNCC2 | 7.2% | i | -2.9% | 4.0
C(#Cc1nc2ncccc2nc1OCCN1CCCC1)c1ccccc1 | · | i | 15µM* | -8.7
COc1ccccc1-c1cc(C(=O)NC2CCC2)c2cnn(C)c2n1 | · | · | · | -3.1
C[C@]12C=CC(=O)C=C1CC[C@@H]1C2=CC[C@]2(C)[C@@H](C(=O)CN3CCN(c4cc(N5CCCC5)nc(N5CCCC5)n4)CC3)CC[C@@H]12 | -19.0% | 0.708µM* | -6.0% | ·
COc1cccc([S+](=O)([O-])N2CCc3nc(C4CC4)nc(-c4ccc(Cl)cc4)c3CC2)c1 | -10.1% | i | 6.3% | -5.0
FC(F)(F)c1ccc2nc([C@H]3CCN(Cc4ccccn4)C3)[nH]c2c1 | 99.6%[87.6 µM] | -8.9%[88.5 µM] | -1.5%[87.6 µM] | 16.4
CC(C)(C)CC(=O)N1CCC(N2C(=O)CCC2C(=O)NCc2ccccc2)CC1 (stereo unspecified) | 17.8% | i | -10.7% | 6.6
C[C@H]1COC2=C1C(=O)C(=O)c1c2ccc2c1CCCC2(C)C | 20.7% | 17.2µM* | -13.3% | ·
CCN1CCN(c2ccc(Nc3cc(N(C)C(=O)Nc4c(Cl)c(OC)cc(OC)c4Cl)ncn3)cc2)CC1 | 55.9% | 8.91µM* | ? | 6.0
Cc1ccc(-n2nc(C)c([C@H]3C=C[C@@H](OC(=O)Nc4cccc(C(F)(F)F)c4)C3)c2C)cc1Cl | 49.7% | -9.4% | -11.5% | 12.4
O=C(c1ccccc1)N1CC2(C1)C(=O)Nc1ccccc12 | 17.0%[87.6 µM] | 4.2%[88.5 µM] | -1.1%[87.6 µM] | -12.8
N#CC1CCN(C(=O)c2cc(-c3cccs3)c3cccn3n2)CC1 | -1.9%[87.6 µM] | i | -4.1%[87.6 µM] | -0.8
O=C(NCCO)c1cccc(-c2cc(Nc3ccc(OC(F)(F)F)cc3)ncn2)c1 | · | i | 1.6% | -20.9
CC(C)c1cccc(C(C)C)c1NC1=NS(=O)(=O)c2ccccc21 | -2.0% | · | -25.0% | 14.3
COc1cc(O)c2c(c1)C1OC1C[C@H](O)[C@H](O)C(=O)/C=C\C[C@H](C)OC2=O (stereo partly specified) | · | i | 11.9µM* | 4.7
COc1cccc(C(=O)N2C[C@@H](C(N)=O)[C@@H]3Oc4c(C)cccc4[C@@H]32)c1 | · | · | · | 12.3
COCCNc1nc(NCc2ccccc2OC)c2cnn(C)c2n1 | 6.8% | · | 5.4% | -10.0
CCOC(=O)N1CCN(Cc2nc3cc(NC(=O)c4ccccc4OC)ccc3n2C(C)C)CC1 | 37.7% | · | -15.2% | -57.2*
C=CCn1c(=O)c2cnc(Nc3ccc(N4CCN(C)CC4)cc3)nc2n1-c1cccc(C(C)(C)O)n1 | 0.482µM* | -5.9% | ? | 6.5

Source: PubChem BioAssay (National Center for Advancing Translational Sciences (NCATS))
